# Measured values taken from the supplement of paper PMC6897291.
# Counter-ions that a name gives are not always drawn.
# Legend:
# [1] = tested on: U-2932; assay: growth inhibition by drug alone (1 - RLU/untreated control) (fraction); higher = stronger inhibition; conditions: 177Lu-lilotomab satetraxetan 0 ug/ml
# Outline: (§1)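 With or without 18 h pretreatment by a radiolabelled anti-CD37 antibody conjugate (~600 MBq/mg; 0.5 µg/ml RIVA, 1 µg/ml U-2932), RIVA and U-2932 cells were washed and plated at 3,000 cells/well. Pre-printed compound doses were 10/100 nM for RIVA and 10/1,000 nM for U-2932. Growth inhibition uses RealTime-Glo RLU relative to the untreated no-drug wells. The calculation is 1 − RLU/mean of 48 such wells per plate, with reads daily from day 3 after 1 h at 37°C.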
# [2] = tested on: RIVA; assay: as above; conditions: 177Lu-lilotomab satetraxetan 0 ug/ml
# Outline: as §1
# [3] = tested on: U-2932; assay: growth inhibition by drug plus 177Lu-lilotomab satetraxetan (1 - RLU/untreated control) (fraction); higher = stronger inhibition; conditions: 177Lu-lilotomab satetraxetan 1 ug/ml
# Outline: as §1
# [4] = tested on: RIVA; assay: as above; conditions: 177Lu-lilotomab satetraxetan 0.5 ug/ml
# Outline: as §1
Structure (SMILES),"growth inhibition by drug alone ([1]; 10 nM, time (day): 3)","growth inhibition by drug alone ([1]; 10 nM, time (day): 4)","growth inhibition by drug alone ([1]; 10 nM, time (day): 5)","growth inhibition by drug alone ([1]; 10 nM, time (day): 6)","growth inhibition by drug alone ([1]; 1000 nM, time (day): 3)","growth inhibition by drug alone ([1]; 1000 nM, time (day): 4)","growth inhibition by drug alone ([1]; 1000 nM, time (day): 5)","growth inhibition by drug alone ([1]; 1000 nM, time (day): 6)","growth inhibition by drug alone ([2]; 10 nM, time (day): 3)","growth inhibition by drug alone ([2]; 10 nM, time (day): 4)","growth inhibition by drug alone ([2]; 10 nM, time (day): 5)","growth inhibition by drug alone ([2]; 10 nM, time (day): 6)","growth inhibition by drug alone ([2]; 100 nM, time (day): 3)","growth inhibition by drug alone ([2]; 100 nM, time (day): 4)","growth inhibition by drug alone ([2]; 100 nM, time (day): 5)","growth inhibition by drug alone ([2]; 100 nM, time (day): 6)","growth inhibition by drug plus 177Lu-lilotomab satetraxetan ([3]; 10 nM, time (day): 3)","growth inhibition by drug plus 177Lu-lilotomab satetraxetan ([3]; 10 nM, time (day): 4)","growth inhibition by drug plus 177Lu-lilotomab satetraxetan ([3]; 10 nM, time (day): 5)","growth inhibition by drug plus 177Lu-lilotomab satetraxetan ([3]; 10 nM, time (day): 6)","growth inhibition by drug plus 177Lu-lilotomab satetraxetan ([3]; 1000 nM, time (day): 3)","growth inhibition by drug plus 177Lu-lilotomab satetraxetan ([3]; 1000 nM, time (day): 4)","growth inhibition by drug plus 177Lu-lilotomab satetraxetan ([3]; 1000 nM, time (day): 5)","growth inhibition by drug plus 177Lu-lilotomab satetraxetan ([3]; 1000 nM, time (day): 6)","growth inhibition by drug plus 177Lu-lilotomab satetraxetan ([4]; 10 nM, time (day): 3)","growth inhibition by drug plus 177Lu-lilotomab satetraxetan ([4]; 10 nM, time (day): 4)","growth inhibition by drug plus 177Lu-lilotomab satetraxetan ([4]; 10 nM, time (day): 5)","growth inhibition by drug plus 177Lu-lilotomab satetraxetan ([4]; 10 nM, time (day): 6)","growth inhibition by drug plus 177Lu-lilotomab satetraxetan ([4]; 100 nM, time (day): 3)","growth inhibition by drug plus 177Lu-lilotomab satetraxetan ([4]; 100 nM, time (day): 4)","growth inhibition by drug plus 177Lu-lilotomab satetraxetan ([4]; 100 nM, time (day): 5)","growth inhibition by drug plus 177Lu-lilotomab satetraxetan ([4]; 100 nM, time (day): 6)"
C[C@]12CC[C@@H]3c4ccc(O)cc4CC[C@H]3[C@@H]1CCC2=O [Estrone],0.0961,0.0749,0.0943,-0.00298,0.0954,0.046,0.0242,-0.126,-0.099,-0.0604,-0.112,-0.295,-0.445,-0.269,-0.323,-0.542,0.0282,0.0899,0.127,0.0988,0.0277,0.0438,0.0954,0.209,0.474,0.569,0.585,0.601,0.271,0.43,0.447,0.475
COc1cc(Nc2c(C#N)cnc3cc(OCCCN4CCN(C)CC4)c(OC)cc23)c(Cl)cc1Cl [Bosutinib (SKI-606)],0.086,0.0525,-0.0862,-0.0345,0.264,0.239,0.19,0.239,-0.0137,-0.0501,-0.131,-0.404,-0.377,-0.355,-0.406,-0.598,0.0416,0.085,0.124,0.135,0.333,0.281,0.33,0.431,0.588,0.626,0.647,0.638,0.263,0.36,0.378,0.403
CCCCCCCCc1ccc(CCC(N)(CO)CO)cc1 [Fingolimod (FTY720)],0.0955,0.0585,0.0453,-0.1,0.0228,0.0231,0.00428,-0.0571,0.0298,0.0648,-0.0103,-0.296,-0.16,-0.13,-0.129,-0.231,0.0534,0.0695,0.13,0.219,-0.0305,0.0614,0.0905,0.203,0.437,0.577,0.586,0.614,0.364,0.447,0.474,0.484
Cn1cnc(N)c2ncnc1-2 [3-Methyladenine],0.0713,0.0365,0.0189,0.0577,0.00855,0.0177,-0.0282,-0.00202,0.018,-0.00798,-0.0197,-0.0603,-0.346,-0.249,-0.276,-0.338,0.0187,0.0789,0.12,0.165,-0.00331,0.0603,0.0974,0.207,0.557,0.602,0.615,0.612,0.517,0.565,0.57,0.56
Nc1ccc(-c2ccc3ncc4ccc(=O)n(-c5cccc(C(F)(F)F)c5)c4c3c2)cn1 [Torin 2],0.465,0.318,0.24,0.244,0.937,0.963,0.974,0.981,0.402,0.267,0.158,-0.141,0.769,0.804,0.808,0.781,0.305,0.238,0.247,0.312,0.953,0.97,0.98,0.986,0.613,0.549,0.527,0.515,0.838,0.874,0.881,0.887
CC#C[C@]1(O)CC[C@H]2[C@@H]3CCC4=CC(=O)CCC4=C3[C@@H](c3ccc(N(C)C)cc3)C[C@@]21C [Mifepristone (Mifeprex)],-0.0691,-0.0767,-0.047,0.0535,-0.0327,-0.0148,-0.0455,0.0917,-0.296,-0.283,-0.273,-0.268,-0.146,-0.253,-0.254,-0.235,-0.019,0.0308,0.0649,0.159,-0.0642,-0.00915,0.0416,0.233,0.413,0.477,0.486,0.497,0.391,0.438,0.445,0.436
COc1cc2c(cc1OC)CN(CCc1ccc(NC(=O)c3cccc4c(=O)c5cccc(OC)c5[nH]c34)cc1)CC2 [Elacridar],-0.00987,0.00491,0.00725,0.0766,0.114,0.0649,0.000978,-0.0858,-0.196,-0.178,-0.24,-0.531,-0.21,-0.258,-0.283,-0.457,-0.0285,0.00551,0.0106,0.107,0.0477,0.0502,0.0374,-0.0614,0.3,0.468,0.491,0.503,0.263,0.407,0.424,0.403
CC(C)C[C@@H](C(=O)N[C@H](C(=O)OC1CCCC1)c1ccccc1)[C@H](O)C(=O)NO [Tosedostat (CHR2797)],0.0666,0.0228,-0.0512,-0.123,-0.142,-0.112,-0.102,-0.0781,0.0304,0.0133,0.000967,-0.0544,-0.208,-0.212,-0.221,-0.3,0.00927,0.0682,0.108,0.162,-0.0889,-0.0223,0.0204,0.176,–,–,–,–,–,–,–,–
CCN(CC)CCCCNc1ncc2cc(-c3cc(OC)cc(OC)c3)c(NC(=O)NC(C)(C)C)nc2n1,-0.118,-0.118,-0.0732,-0.00128,-0.114,-0.0849,-0.071,0.0716,-0.21,-0.246,-0.227,-0.211,-0.356,-0.38,-0.379,-0.398,-0.0428,0.00417,0.0568,0.152,-0.156,-0.0951,-0.0251,0.158,–,–,–,–,–,–,–,–
O=C(CCc1ccc(O)cc1)c1c(O)cc(O)cc1O [Phloretin (Dihydronaringenin)],0.0643,0.0536,-0.0351,-0.0447,-0.0185,0.0218,-0.0851,-0.198,-0.0549,-0.06,-0.168,-0.56,-0.0989,-0.0769,-0.0878,-0.189,0.0204,0.0299,0.064,0.0928,-0.0932,0.0213,-0.0168,0.0656,–,–,–,–,–,–,–,–
Cc1oc(S(=O)(=O)N2CCCCC2)cc1NC(=O)Nc1ccccc1,0.104,0.0184,-0.0595,-0.0798,-0.0127,0.0108,-0.117,-0.249,0.0245,0.075,-0.0191,-0.188,0.0283,0.0927,0.052,-0.0369,0.0412,0.101,0.11,0.174,-0.0876,0.0154,-0.000234,0.0155,0.422,0.557,0.585,0.576,0.511,0.598,0.601,0.574
Cc1csc(-c2nnc(Nc3ccc(Oc4ncccc4-c4ccnc(N)n4)cc3)c3ccccc23)c1,0.0562,-0.00651,0.0489,0.269,0.102,0.112,0.103,0.252,0.0279,-0.0253,0.0704,0.206,-0.211,-0.208,-0.145,-0.0126,0.0788,0.121,0.207,0.449,0.271,0.306,0.344,0.538,–,–,–,–,–,–,–,–
COC1=CC(c2cc3ccccc3[nH]2)=N/C1=C\c1[nH]c(C)cc1C [Obatoclax mesylate (GX15-070)],0.114,0.0688,-0.0597,-0.127,0.123,0.0924,0.0457,-0.0101,0.00951,0.024,-0.054,-0.371,-0.444,-0.248,-0.309,-0.6,0.00229,0.0671,0.129,0.144,0.143,0.163,0.242,0.343,0.479,0.58,0.604,0.618,0.201,0.411,0.412,0.435
O=C(/C=C/c1cccc(S(=O)(=O)Nc2ccccc2)c1)NO [Belinostat (PXD101)],0.222,0.196,0.137,0.152,0.961,0.964,0.974,0.979,0.107,0.129,0.11,0.00837,0.884,0.83,0.818,0.796,0.0215,0.0654,0.0711,0.0685,0.961,0.975,0.984,0.988,0.503,0.586,0.594,0.603,0.934,0.935,0.938,0.945
CC(=O)[C@]1(O)Cc2c(O)c3c(c(O)c2[C@@H](O[C@H]2C[C@H](N)[C@H](O)[C@H](C)O2)C1)C(=O)c1ccccc1C3=O [Idarubicin HCl],0.517,0.599,0.684,0.751,0.962,0.973,0.977,0.98,0.685,0.744,0.786,0.827,0.781,0.825,0.851,0.883,0.584,0.712,0.817,0.881,0.972,0.979,0.981,0.985,0.924,0.947,0.964,0.971,0.831,0.89,–,–
